In the library only some 8.3% were active in any assay of this set; here they are far more common.
MCF10A rereplic – inducers of DNA re-replication in MCF 10A breast cells | Potency, µM (titrated, usually from 46.1 µM), hits mostly activators | 350,000 tested, 2.9% active | MCF 10A DNA re-replication, Hoechst nuclear intensity, 48 h | AID 624296; further: nearly all actives have a fitted effect of over 50% in size
SW480 rerep – DNA re-replication induction in SW480 cells. 340,000 tested, 1.8% active. Potency, µM (doses to about 46.1 µM), hits mostly activators. SW480 DNA re-replication, Hoechst DNA content imaging, 48 h; further: nearly all actives have a fitted effect of over 55% in size
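Compounds, transferred as 23 nL by pin tool, were incubated with cells for 48 hr; DNA content per nucleus was then quantified by Hoechst staining and fluorescence plate imaging.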
Gal4-VP16 FLuc – inhibits Gal4-VP16 luciferase reporter, ROR gamma counter-screen. Drosophila S2 Gal4-VP16 UAS-luciferase, luminescence, 20 h. Potency, µM (series often up to 53.6 µM), most hits filed as inhibitors. 310,000 tested, 3.5% active. AID 2546;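 further: Gal4-VP16 expression switched on by copper sulfate through the metallothionein promoter; nearly all actives have a fitted effect of over 50% in size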
Giardia killer – Giardia lamblia killing. Giardia lamblia trophozoite viability. activity change, % at 7.66 µM, hits read low. 340,000 tested, 0.15% active. AID 540267; in the data active means activity change below about -80%; inconclusive means between about -30% and that limit;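 further: parasites exposed to compound for two days anaerobically before the ATP read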
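Giardia trophozoites, 100 cells per well, were exposed to compounds for 48 hrs at 37 deg C under anaerobic conditions; viability was then read as ATP content by bioluminescence after 15-30 min at room temperature.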
BCR signal inh – chronic active BCR signaling inhibition; Potency, µM (highest dose often 46.1 µM), usual class: inhibitors; AID 493014; ABC-DLBCL IkBa-CBG/CBR reporter, luminescence ratio, 4 h; 340,000 tested, 0.05% active; active means well fitted inhibition curve with a large enough effect in the signal ratio, with a control signal flat, not every such curve was filed as active; inconclusive means small, poorly fitted or top-dose-only effect, or effect the other way, or a change in a side signal; the % refers to the signal ratio
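TMD8 human ABC-DLBCL cells with doxycycline-inducible IκBα–green luciferase fusion and unfused red luciferase, in 0.5% FBS medium; compounds up to 46 uM, 4 h at 37C. Green/red luminescence ratio, filter-overlap corrected, fitted to concentration-response curves.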
RORgamma inh – ROR gamma (mouse) transcription inhibition; 310,000 tested, 5.4% active; AID 2551; Potency, µM (series often up to 53.6 µM), actives largely listed as inhibitors; Drosophila S2 Gal4-RORgamma UAS-luciferase reporter, 20 h; P51450; further: nearly all actives have a fitted effect of over 60% in size
Target sequence (P51450 whole entry, looked up, the tested form may be a part): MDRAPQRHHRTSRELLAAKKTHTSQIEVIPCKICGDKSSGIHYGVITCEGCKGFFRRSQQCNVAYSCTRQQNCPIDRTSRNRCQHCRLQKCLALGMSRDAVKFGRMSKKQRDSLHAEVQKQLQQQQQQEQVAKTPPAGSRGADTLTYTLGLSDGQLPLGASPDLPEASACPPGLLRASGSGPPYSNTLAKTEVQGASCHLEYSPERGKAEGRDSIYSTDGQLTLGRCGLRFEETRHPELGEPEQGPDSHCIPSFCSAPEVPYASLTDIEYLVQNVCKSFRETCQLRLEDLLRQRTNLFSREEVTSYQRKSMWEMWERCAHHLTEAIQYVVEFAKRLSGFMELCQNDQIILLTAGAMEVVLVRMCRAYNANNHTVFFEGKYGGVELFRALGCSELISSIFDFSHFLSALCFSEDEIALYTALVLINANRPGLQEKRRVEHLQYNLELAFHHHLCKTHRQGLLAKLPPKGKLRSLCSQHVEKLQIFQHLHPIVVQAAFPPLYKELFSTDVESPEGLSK
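ROR gamma transcriptional activity was tracked as Gal4-UAS luciferase output in stably transfected Drosophila Schneider cells, with compound added 1 hr before 700 uM copper sulfate induction and a 20 hr ambient-temperature incubation.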
A number is an active result; n = inactive; u = inconclusive; x = no result given; [ ] = another dose, or the depositor's remark. Unless noted, the call rests on the fitted dose curve; in most records, active means well fitted curve in the direction sought with a large enough effect; inconclusive means small, poorly fitted or top-dose-only effect, or another doubt; inactive means no such curve, though single readings can be large; an effect the other way counts as inactive or inconclusive.

SMILES	MCF10A rereplic	SW480 rerep	Gal4-VP16 FLuc	Giardia killer	BCR signal inh	RORgamma inh
O=[N+]([O-])c1ccc(-n2cc(-c3ccccc3)nn2)cc1	n	n	u	n	u	n
O=C(CCN1CCCCC1)N1CCc2c([nH]c3ccccc23)C1c1cccnc1 (stereo not drawn)	n	n	x	n	x	x
O=C(NNC(=O)c1cc(Cl)ccc1O)c1ccc(NS(=O)(=O)c2cccs2)cc1	u	u	x	n	u	x
CCCn1c(CNC(=O)c2cccs2)nc2ccccc21	n	n	n	n	u	u
CC[C@@H]1C(c2ccc(F)cc2)=NN(c2ccccc2)[C@H]1C(=O)N1CCOC1=O	u	n	n	n	n	n
CC(=O)c1c(N2CCCC2)[nH]c(-c2ccccc2)nc1=S	n	u	7.9µM	n	n	5.6µM
Cc1ccc(NC(=S)NCCC(c2ccccc2)c2ccccc2)c(C)c1	u	n	n[0.365 µM]	n	u	3.5µM
CN1CCN(Cc2nc3ccccc3c(=O)n2Cc2nc(-c3ccc([N+](=O)[O-])cc3)cs2)CC1	u	u	18µM	n	u	7.9µM
CCOC(=O)c1cnc2ccc(OCC)cc2c1N1CCN(c2ccccc2)CC1	u	n	n	n	u	n
CCN(CC(=O)NCc1ccc(Cl)cc1)CC(=O)Nc1ccc(C(N)=O)cc1	n	n	n	n	n	n
CC(C)c1ccc2c(c1)CC[C@H]1[C@](C)(CN)CCC[C@]21C	n	u	u	u	x	11µM
Clc1ccccc1OCCCCN1CCNCC1	21µM	n	n	n	n	n
Fc1ccc(-c2nnc(-c3ccc(F)cc3)o2)cc1	n	n	u	n	u	n
O=C(NCCc1c[nH]c2ccccc12)Nc1ccccc1	n	n	n	n	u	n
CCc1ccc(-n2c(Cc3ccccc3)n[nH]c2=S)cc1	n	n	u	n	n	2µM
CNc1nc(-c2ccc3c(c2)CCN3C(=O)c2ccc(F)cc2)cs1	n	n	n	n	u	n
Oc1ccccc1N=N/C(=N/Nc1ccccc1O)c1ccccc1	n	n[9.22 µM]	x	u	n	x
CO[C@@H]1COC(=O)C/C=C\[C@@H](C)COC(=O)[C@H](COCc2ccccc2)NC(=O)C/C=C\[C@H]1C	x	x	n[10 µM]	x	x	n[10 µM]
COC(=O)CC1Oc2cc3oc4c(c3cc2O1)C(=O)CC(C)(C)C4 (stereo not drawn)	x	x	u	x	x	5.01µM
CN1N=C2c3ccccc3CCCC2C1c1ccc(F)cc1 (stereo not drawn)	u	20.6µM	n	n	n	u
CC(C)=Nc1ccccc1C1COC(=O)C1=N (stereo not drawn)	n	0.52µM	n	n	n	n
COc1ccc(NS(=O)(=O)NC(=O)c2c(C)n(C)c3ccccc23)cc1	n	u	n	n	u	n
Cc1c(O)c2c3c(cccc3c1O)C(=O)N(c1ccccc1)C2=O	u	n	u	n	n	u
CC(=O)c1ccc(N(CC(=O)NC2CCCCC2)C(=O)CNC(=O)c2ccco2)cc1	n	n	n	n	n	n
Cc1nn(Cc2ccccc2Cl)c(C)c1C(=O)NC1=NCCS1	n	n	n	n	u	10µM
SMILES	MCF10A rereplic	SW480 rerep	Gal4-VP16 FLuc	Giardia killer	BCR signal inh	RORgamma inh
S=c1ccss1	x	x	u	x	x	12.6µM
CNS(=O)(=O)c1cccc(C(=O)OC2CCOC2=O)c1 (stereo not drawn)	n	n	n	n	n	n
S=C(NCc1cccs1)Nc1cc(Cl)cc(Cl)c1	23µM	u	u	n	n	13µM
CC(=O)Nc1ccc(S(=O)(=O)NCCSCc2c(Cl)cccc2Cl)cc1	23µM	n	n	n	u	u
O=C(Nc1ccc(Cl)cc1Cl)c1cccc(N2C(=O)C=CC2=O)c1	13µM	8.2µM	n	n	u	n
CC(=O)Nc1cccc(Oc2ncnc3scc(-c4ccc(C(C)C)cc4)c23)c1	23µM	u	n	n	n	u
Cc1ccc(O)c(C(=O)c2cnn(-c3ccccc3)c2)c1	u	u	n	n	n	n
c1ccc(-c2nnc(NC3=NCCC3)o2)cc1	n	n	n[10 µM]	n	u	7.1µM
Cc1ccccc1S(=O)(=O)N1C[C@H]2CON(C)[C@H]2C[C@H]1c1cccc(-c2ccc(C#N)cc2)c1	n	4.11µM	x	n	x	x
CCCCN1C(=O)C(O)(CC(=O)c2ccco2)c2cc(Br)ccc21 (stereo not drawn)	u	14.6µM	n	n	u	n
